Whole data set: some 140,000 sequences, median “enrichment ratio after two sorts for PhoP signalling” near 0, cut for the highest 2% near 11. The sample as a whole holds a higher share of the highest values than the screen did.
B1: PhoQ; a variant is named by its letters at X, in order, P23837 (parent)
chain: MKKLLRLFFPLSLRVRFLLATAAVVLVLSLAYGMVALIGYSVSFDKTTFRLLRGESNLFYTLAKWENNKLHVELPENIDKQSPTMTLIYDENGQLLWAQRDVPWLMKMIQPDWLKSNGFHEIEADVNDTSLLLSGDHSIQQQLQEVREDDDDAEMTHSVAVNVYPATSRMPKLTIVVVDTIPVELKSSYMVWSWFIYVLSANLLLVIPLLWVAAWWSLRPIEALAKEVRELEEHNRELLNPATTRELTSLVRNLNRLLKSERERYDKYRTTLTDLTHSLKTPLXXLQXXLRSLRSEKMSVSDAEPVMLEQISRISQQIGYYLHRASMRGGTLLSRELHPVAPLLDNLTSALNKVYQRKGVNISLDISPEISFVGEQNDFVEVMGNVLDNACKYCLEFVEISARQTDEHLYIVVEDDGPGIPLSKREVIFDRGQRVDTLRPGQGVGLAVAREITEQYEGKIVAGESMLGGARMEVIFGRQHSAPKDE

Variants of: B1
Assay: enrichment ratio after two sorts for PhoP signalling (ratio (wild type AVST 3.29)); higher = more functional
Settings: with PhoP (E. coli)

Row | Variant | enrichment ratio
1 | VHMG | ≤ 0.25
2 | LSWM | 2.98
3 | LWMM | ≤ 0.25
4 | FGMM | 18.1
5 | FGGM | ≤ 0.25
6 | FGWM | ≤ 0.25
7 | NNRM | ≤ 0.25
8 | LSMM | 12.4
9 | LNMM | 1.77
10 | NNMM | 17.4
11 | DRPI | ≤ 0.25
12 | ETGL | ≤ 0.25
13 | YNMN | ≤ 0.25
14 | ICFY | ≤ 0.25
15 | DNHD | ≤ 0.25
16 | PFKT | ≤ 0.25
17 | QPNP | ≤ 0.25
18 | PFSV | ≤ 0.25
19 | NIRV | ≤ 0.25
20 | ALCE | 16.1
21 | ALVE | ≤ 0.25
22 | ALCQ | 13.8
23 | ALQP | ≤ 0.25
24 | LLCQ | ≤ 0.25

Row | Variant | enrichment ratio
25 | ALCI | 9.33
26 | FDQC | ≤ 0.25
27 | HRRK | ≤ 0.25
28 | GSPQ | ≤ 0.25
29 | QRFG | ≤ 0.25
30 | WQFG | ≤ 0.25
31 | QEFG | 30.8
32 | QQFA | ≤ 0.25
33 | QKFG | ≤ 0.25
34 | QQFG | 20.2
35 | YSKV | ≤ 0.25
36 | PITH | ≤ 0.25
37 | YICL | 3.21
38 | AEAV | 15.8
39 | AEAL | 18.2
40 | AELT | 6.58
41 | ADAL | ≤ 0.25
42 | AAAL | 4.97
43 | AEYT | 2.16
44 | AEVT | 15.3
45 | AEAT | 47.1
46 | AENT | 10.7
47 | AEFT | 6.27
48 | AEEV | 2.19

Row | Variant | enrichment ratio
49 | AEYV | ≤ 0.25
50 | FMVL | ≤ 0.25
51 | SFSW | ≤ 0.25
52 | TSQR | ≤ 0.25
53 | MHEF | ≤ 0.25
54 | INEK | ≤ 0.25
55 | HTRD | ≤ 0.25
56 | IMKH | ≤ 0.25
57 | GQND | ≤ 0.25
58 | FWMY | ≤ 0.25
59 | RETL | ≤ 0.25
60 | VEGG | ≤ 0.25
61 | ECSV | ≤ 0.25
62 | IAKM | ≤ 0.25
63 | AQQY | ≤ 0.25
64 | AEAS | 21.3
65 | AEQY | 17.1
66 | AEST | 18.4
67 | AEQP | ≤ 0.25
68 | ADIY | ≤ 0.25
69 | AEAM | 5.95
70 | AEIY | 14.8
71 | ANIY | 0.312
72 | AEAG | 7.71

Row | Variant | enrichment ratio
73 | ARST | ≤ 0.25
74 | AQST | 5.3
75 | MKWE | ≤ 0.25
76 | PDNP | ≤ 0.25
77 | PQPV | ≤ 0.25
78 | INLG | 2.36
79 | DREC | ≤ 0.25
80 | VNMC | 1.44
81 | AEAN | 28.2
82 | AEIN | 1.09
83 | AEAW | ≤ 0.25
84 | AEAI | 14.2
85 | AEYI | 3.12
86 | AEDY | ≤ 0.25
87 | AIWT | ≤ 0.25
88 | AEKA | ≤ 0.25
89 | AEAY | 39.2
90 | AEYM | 3.72
91 | AEWT | 22.1
92 | AERY | ≤ 0.25
93 | ITKR | ≤ 0.25
94 | SVFT | ≤ 0.25
95 | VISK | ≤ 0.25
96 | LWWA | ≤ 0.25

Row | Variant | enrichment ratio
97 | NMII | ≤ 0.25
98 | TPVN | ≤ 0.25
99 | FWRY | ≤ 0.25
100 | SCFG | ≤ 0.25
101 | ITNE | ≤ 0.25
102 | TRFM | ≤ 0.25
103 | GRSR | ≤ 0.25
104 | PKLW | ≤ 0.25
105 | ECFL | ≤ 0.25
106 | NQDT | ≤ 0.25
107 | AENY | 5.26
108 | AEYQ | ≤ 0.25
109 | AEAD | ≤ 0.25
110 | AEGY | 43.4
111 | AEAA | 12.1
112 | AEYY | ≤ 0.25
113 | SGEP | ≤ 0.25
114 | INCT | ≤ 0.25
115 | NFHN | ≤ 0.25
116 | NMVN | ≤ 0.25
117 | DKLH | ≤ 0.25
118 | PNLH | ≤ 0.25
119 | ANTK | ≤ 0.25
120 | ANTE | ≤ 0.25

Row | Variant | enrichment ratio
121 | ANTH | 6.44
122 | ANNK | 0.253
123 | ANTA | 19.3
124 | ANTC | 63
125 | ANTG | 1.58
126 | ANTD | ≤ 0.25
127 | ANTR | ≤ 0.25
128 | ANTS | 21.1
129 | ANTI | 11.4
130 | ANFC | ≤ 0.25
131 | MYDG | ≤ 0.25
132 | PVQS | ≤ 0.25
133 | RRVW | ≤ 0.25
134 | HRAN | ≤ 0.25
135 | KEHR | ≤ 0.25
136 | SANM | 9.22
137 | NAVG | ≤ 0.25
138 | EVLL | ≤ 0.25
139 | KQMR | ≤ 0.25
140 | MDIQ | 0.654
141 | SEIE | ≤ 0.25
142 | KYIQ | ≤ 0.25
143 | STIQ | 14
144 | MMIQ | ≤ 0.25

Row | Variant | enrichment ratio
145 | SEFQ | 6.8
146 | MEIQ | 19.4
147 | SEIQ | 22.9
148 | YTIQ | ≤ 0.25
149 | EGNN | ≤ 0.25
150 | NRRY | ≤ 0.25
151 | THCI | 7.06
152 | ANVR | ≤ 0.25
153 | HNSH | ≤ 0.25
154 | HYAD | ≤ 0.25
155 | LNEM | ≤ 0.25
156 | KKNT | ≤ 0.25
157 | SECN | 23.5
158 | GMLN | 0.729
159 | FECN | 13
160 | GMCN | 13.6
161 | TECN | 60.8
162 | SNCN | 7.42
163 | FQCN | ≤ 0.25
164 | FCCN | ≤ 0.25
165 | KECN | ≤ 0.25
166 | FNCN | ≤ 0.25
167 | SELN | 8.08
168 | GTCN | 3.53

Row | Variant | enrichment ratio
169 | KSEA | ≤ 0.25
170 | VGRD | ≤ 0.25
171 | RFAS | ≤ 0.25
172 | LNVE | ≤ 0.25
173 | GWCA | ≤ 0.25
174 | ACRC | ≤ 0.25
175 | RCNS | ≤ 0.25
176 | FSFI | 0.694
177 | IGKY | ≤ 0.25
178 | SSNS | 0.835
179 | FEWI | ≤ 0.25
180 | FELA | 2.53
181 | FELN | 13.7
182 | DCCN | ≤ 0.25
183 | VECN | ≤ 0.25
184 | QECN | 9.04
185 | NECN | ≤ 0.25
186 | TCCN | 17.6
187 | MECN | 12.6
188 | MPYN | ≤ 0.25
189 | DKHY | ≤ 0.25
190 | CHTM | ≤ 0.25
191 | NPDP | ≤ 0.25
192 | DDIR | ≤ 0.25

Row | Variant | enrichment ratio
193 | NAWL | ≤ 0.25
194 | QAWM | 10.8
195 | QAWS | 18.4
196 | QAWL | 19.9
197 | KAWL | ≤ 0.25
198 | QAWI | ≤ 0.25
199 | NGDG | ≤ 0.25
200 | NCII | ≤ 0.25
201 | YKNN | ≤ 0.25
202 | GHVH | ≤ 0.25
203 | HGGE | ≤ 0.25
204 | LYYP | ≤ 0.25
205 | LFEG | ≤ 0.25
206 | SRSY | ≤ 0.25
207 | STSY | 11.6
208 | QESY | ≤ 0.25
209 | GEEY | ≤ 0.25
210 | KQSY | ≤ 0.25
211 | GVSY | ≤ 0.25
212 | SQSY | 8.96
213 | YTSY | ≤ 0.25
214 | NESY | ≤ 0.25
215 | TESY | 23.2
216 | GESY | 12.8

Row | Variant | enrichment ratio
217 | SESY | 25.4
218 | HTRW | ≤ 0.25
219 | TYTW | ≤ 0.25
220 | RVSE | ≤ 0.25
221 | PWWY | ≤ 0.25
222 | GELC | 8.26
223 | IGYI | ≤ 0.25
224 | YYAS | ≤ 0.25
225 | KYSY | ≤ 0.25
226 | SMSY | 11.4
227 | SPSY | ≤ 0.25
228 | SDSY | ≤ 0.25
229 | MESY | 14.8
230 | MMSY | 2.46
231 | NMSY | ≤ 0.25
232 | SNSY | 12.8
233 | MKSY | ≤ 0.25
234 | HYIP | ≤ 0.25
235 | DCSH | ≤ 0.25
236 | TYML | 0.784
237 | YCML | 12.7
238 | QPML | ≤ 0.25
239 | FTML | 12
240 | FPML | ≤ 0.25

Row | Variant | enrichment ratio
241 | YTML | 5.16
242 | TCML | 16.7
243 | KCML | ≤ 0.25
244 | VCML | 10
245 | YCNL | ≤ 0.25
246 | YYML | ≤ 0.25
247 | FCML | 21.1
248 | ILLC | ≤ 0.25
249 | TKRF | ≤ 0.25
250 | EMVN | ≤ 0.25
251 | VCYH | ≤ 0.25
252 | HYMK | ≤ 0.25
253 | KEFY | ≤ 0.25
254 | LSFV | 5.15
255 | SLYE | ≤ 0.25
256 | TVML | 1.47
257 | NVML | ≤ 0.25
258 | FVML | 13.2
259 | EIFI | ≤ 0.25
260 | NLQN | ≤ 0.25
261 | IMRF | ≤ 0.25
262 | TEKR | ≤ 0.25
263 | TCCR | 13.1
264 | TCKR | ≤ 0.25

Row | Variant | enrichment ratio
265 | VECR | ≤ 0.25
266 | CDCR | ≤ 0.25
267 | TECR | 16.3
268 | QFGW | ≤ 0.25
269 | KPGY | ≤ 0.25
270 | KAWY | ≤ 0.25
271 | VNCT | 1.24
272 | MEFD | ≤ 0.25
273 | NQCH | ≤ 0.25
274 | AQCH | 32.7
275 | WICH | ≤ 0.25
276 | AQTH | ≤ 0.25
277 | AHCH | 2.08
278 | TGCH | 10.6
279 | RGCH | ≤ 0.25
280 | AICH | 15.1
281 | AGCH | 11.6
282 | MICD | ≤ 0.25
283 | EHIV | ≤ 0.25
284 | FHVI | ≤ 0.25
285 | GTWL | ≤ 0.25
286 | IFFD | ≤ 0.25
287 | KVLP | ≤ 0.25
288 | LFKL | ≤ 0.25

Row | Variant | enrichment ratio
289 | STLI | 12.4
290 | ATLT | 10.2
291 | ATLS | 10.6
292 | YTLI | 12.8
293 | QPLI | ≤ 0.25
294 | SQLI | 11.8
295 | FTLI | 10.3
296 | DPLI | ≤ 0.25
297 | ATLI | 15.7
298 | SPLI | ≤ 0.25
299 | SILI | 4.12
300 | KYLI | ≤ 0.25
301 | SDYI | ≤ 0.25
302 | CPPL | ≤ 0.25
303 | LICH | ≤ 0.25
304 | GFMC | ≤ 0.25
305 | RVDS | ≤ 0.25
306 | INFA | ≤ 0.25

From a collection of fitness landscapes (doi:10.1126/science.1257360)
